Where “and” joins values, the source holds several entries; their conditions need not be identical. Equal entries are not always repeated. Inconclusive results are not listed. Calls of active or inactive are those of the source. Unless noted, calls follow the shape of the dose curve; as a rule, active = well fitted curve in the direction sought with a large enough effect in the repeat runs; inconclusive = weak or mixed curves; inactive = no such curve, though single readings can be large; an effect the other way counts as inactive or inconclusive.
How the values were obtained:
[1] = qHTS assay to identify small molecule antagonists of the constitutive androstane receptor (CAR) signaling pathway - cell viability counter screen (AID 1224837); also: nearly all actives have a fitted effect of over 45% in size
Summary of the method: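 HepG2 cells stably expressing hCAR and a CYP2B6-2.2kb reporter were plated and pre-incubated 4 hr at 37 C/5% CO2, then given compounds at 15 concentrations plus 50 nM CITCO (final). After 23 hr, viability was read by CellTiter-Fluor fluorescence.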

[2] = qHTS assay to identify small molecule antagonists of the estrogen related receptor signaling pathway with the pleiotropic PPARgamma coactivator (PGC) from Tox21 10K library - cell viability counter screen (AID 1224840; active = well fitted cell-killing curve with a large enough effect in the repeat runs, not every such curve was filed as active; also: nearly all actives have a fitted effect of over 40% in size)
Summary of the method: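 PGC/ERR cells were seeded at 2,000 cells/well and left 6 hours at 37 C/5% CO2 before pin-tool addition of compounds in DMSO. After 17.5 hours at 37 C, CellTiter-Fluor was added and fluorescence read 30 minutes later.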

[3] = biological target: Thyrotropin receptor (Homo sapiens) (UniProt P16473); assay: qHTS assay to identify small molecule agonists of the thyroid stimulating hormone receptor (TSHR) signaling pathway (AID 1224843; calls by dose curve; also: nearly all actives have a fitted effect of over 45% in size)
Sequence of Thyrotropin receptor (Homo sapiens) (P16473 whole entry, looked up): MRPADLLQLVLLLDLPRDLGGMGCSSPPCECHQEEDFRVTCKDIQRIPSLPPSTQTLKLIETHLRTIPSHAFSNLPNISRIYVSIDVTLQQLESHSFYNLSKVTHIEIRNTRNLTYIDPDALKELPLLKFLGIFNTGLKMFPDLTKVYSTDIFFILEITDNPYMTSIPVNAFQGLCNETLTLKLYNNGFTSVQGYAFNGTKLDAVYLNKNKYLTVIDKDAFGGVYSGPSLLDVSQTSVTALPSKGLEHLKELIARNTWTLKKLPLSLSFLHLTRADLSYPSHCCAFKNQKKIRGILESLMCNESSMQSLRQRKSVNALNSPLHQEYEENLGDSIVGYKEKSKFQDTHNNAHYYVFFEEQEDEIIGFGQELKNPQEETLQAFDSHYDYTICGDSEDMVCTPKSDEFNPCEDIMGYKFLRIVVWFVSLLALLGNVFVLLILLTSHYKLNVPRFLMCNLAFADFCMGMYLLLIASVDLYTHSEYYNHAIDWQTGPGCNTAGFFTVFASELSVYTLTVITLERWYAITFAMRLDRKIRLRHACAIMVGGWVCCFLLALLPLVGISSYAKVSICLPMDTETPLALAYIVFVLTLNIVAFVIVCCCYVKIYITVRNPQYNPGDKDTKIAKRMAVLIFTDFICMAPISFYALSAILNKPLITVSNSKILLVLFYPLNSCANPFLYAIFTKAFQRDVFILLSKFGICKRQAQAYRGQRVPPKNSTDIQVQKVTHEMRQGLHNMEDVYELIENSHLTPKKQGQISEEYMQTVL
Summary of the method: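 Cell line HEK293 with TSHR; density 800/well. Exposure 30 min RT. Readout HTRF cAMP (cAMP-d2/anti-cAMP-cryptate), 1 h RT before reading.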

[4] = qHTS assay to identify small molecule agonists of the hypoxia (HIF-1) signaling pathway - cell viability counter screen (AID 1224844; calls by dose curve; also: nearly all actives have a fitted effect of over 50% in size)
Summary of the method: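 HRE-bla ME-180 cells in medium with 0.5% dialyzed FBS were preincubated 5 hrs at 37C, exposed to compounds for 17 hrs, then viability was read as CellTiter-Glo luminescence after 30 min at room temperature, in the reporter wells.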

[5] = qHTS assay to identify small molecule agonists of H2AX (AID 1224845; active = well fitted activation curve with a large enough effect in the signal ratio in the repeat runs, not every such curve was filed as active; the % refers to the signal ratio)
Summary of the method: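 Wild-type CHO-K1 cells plated overnight, then exposed 3 hr at 37C to compounds at 15 concentrations (0.76% DMSO). Lysed, then HTRF anti-pH2AX(S139)-cryptate/anti-H2AX-d2 detection after 24 hr at room temperature; emissions 665 and 620 nm.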

[6] = qHTS assay to identify small molecule agonists of the hypoxia (HIF-1) signaling pathway (AID 1224846; active = well fitted activation curve with a large enough effect in the signal ratio in the repeat runs, not every such curve was filed as active; the % refers to the signal ratio)
Summary of the method: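 HRE-bla ME-180 cells (beta-lactamase reporter under hypoxia response element) were plated at 2,000 cells/well in medium with 0.5% dialyzed FBS, rested 5 hrs, then given compounds in DMSO for 17 hrs at 37C, 5% CO2. Reporter induction was read with CCF4-AM FRET substrate.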

[7] = qHTS assay to identify small molecule agonists of H2AX - cell viability counter screen (AID 1224847; calls by dose curve; also: top concentration of the series differs between compounds; nearly all actives have a fitted effect of over 30% in size)
Summary of the method: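 Read-out: CellTiter-Glo luminescence, 30 min RT. Cells: wild-type CHO-K1, 1000/well, 10% FBS, plated overnight at 37C. Treatment: 15 concentrations, 3 hr, 37C, 0.76% DMSO.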

[8] = qHTS RealTime-Glo MT Cell Viability Assay in HepG2 cells - 24 hour (AID 1224867); also: nearly all actives have a fitted effect of over 50% in size
Summary of the method: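 HepG2 cells were seeded at 600 cells/well together with NanoLuc luciferase and a cell-permeant prosubstrate, preincubated 5 h at 37 C/5% CO2, then pin-dosed with compounds in DMSO. Nonlytic luminescence from viable cells was read at each time point.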

[9] = qHTS RealTime-Glo MT Cell Viability Assay in HEK293 cells - 32 hour (AID 1224868); also: nearly all actives have a fitted effect of over 50% in size; also: potency is read from the fitted curve at half-maximal effect
Summary of the method: (§1)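 HEK293 cells were seeded at 600 cells/well together with NanoLuc luciferase and cell-permeant prosubstrate, preincubated 5 h at 37 C/5% CO2, then given compound in DMSO by pintool. Luminescence from viable-cell prosubstrate reduction was read repeatedly over 40 h.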

[10] = A CellTox Green Cytotoxicity Assay to monitor cytotoxicity in HEK293 cells - 0 hour (AID 1224869); also: nearly all actives have a fitted effect of over 50% in size
Summary of the method: (§2)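 HEK293 cells premixed with CellTox Green dye were seeded at 600 cells/well and left 5 h at 37 C/5% CO2 before pin transfer of 23 nL compound in DMSO. Fluorescence from dye bound to dead-cell DNA was read during 40 h treatment.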

[11] = qHTS RealTime-Glo MT Cell Viability Assay in HepG2 cells - 40 hour (AID 1224870); also: nearly all actives have a fitted effect of over 50% in size
Summary of the method: (§3)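 HepG2 cells mixed with RealTime-Glo MT reagents (NanoLuc plus cell-permeant prosubstrate) were seeded at 600 cells/well, incubated 5 h at 37 C/5% CO2, then pinned with compounds in DMSO; nonlytic luminescence tracked viability during 40 h treatment.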

[12] = A CellTox Green Cytotoxicity Assay to monitor cytotoxicity in HEK293 cells - 40 hour (AID 1224871); also: nearly all actives have a fitted effect of over 45% in size
Summary of the method: as §2

[13] = qHTS RealTime-Glo MT Cell Viability Assay in HEK293 cells - 16 hour (AID 1224872)
Summary of the method: as §1

[14] = qHTS RealTime-Glo MT Cell Viability Assay in HepG2 cells - 8 hour (AID 1224873); also: nearly all actives have a fitted effect of over 55% in size
Summary of the method: as §3

[15] = A CellTox Green Cytotoxicity Assay to monitor cytotoxicity in HEK293 cells - 24 hour (AID 1224875); also: nearly all actives have a fitted effect of over 45% in size
Summary of the method: as §2

[16] = A CellTox Green Cytotoxicity Assay to monitor cytotoxicity in HepG2 cells - 16 hour (AID 1224876); also: nearly all actives have a fitted effect of over 45% in size
Summary of the method: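 HepG2 cells were seeded together with the CellTox Green dye at 600 cells/well, left 5 h at 37 C/5% CO2, then given compounds in DMSO. Fluorescence from dye bound to dead-cell DNA was read repeatedly over 40 h of treatment at 37 C.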

[17] = qHTS assay to identify small molecule agonists of the estrogen related receptor (ERR) signaling pathway from Tox21 library (AID 1224849; calls by dose curve; also: nearly all actives have a fitted effect of over 15% in size); conditions: ERR reporter cell line, ONE-Glo luciferase, 18 h
Summary of the method: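 ERR reporter cell line (NTP) seeded, rested 6 h at 37 C/5% CO2, then pinned with Tox21 compounds in DMSO. After 18 h at 37 C, ONE-Glo luciferase luminescence was read following 30 min at room temperature.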

[18] = qHTS RealTime-Glo MT Cell Viability Assay in HEK293 cells - 40 hour (AID 1224874); conditions: RealTime-Glo luminescence; max response: hits give low values; also: nearly all actives have a fitted effect of over 50% in size; also: potency is read from the fitted curve at half-maximal effect
Summary of the method: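 HEK293 cells mixed with RealTime-Glo reagents (NanoLuc plus cell-permeant prosubstrate) at 600 cells/well, preincubated 5 h at 37 C/5% CO2, then given 23 nL compound in DMSO. Nonlytic luminescence from viable cells was read at 0, 8, 16, 24, 32 and 40 h.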

[19] = biological target: Nuclear receptor subfamily 1 group I member 3 (Homo sapiens) (UniProt Q14994); assay: qHTS assay to identify small molecule antagonists of the constitutive androstane receptor (CAR) signaling pathway (AID 1224838); also: nearly all actives have a fitted effect of over 40% in size
Sequence of Nuclear receptor subfamily 1 group I member 3 (Homo sapiens) (Q14994 whole entry, looked up): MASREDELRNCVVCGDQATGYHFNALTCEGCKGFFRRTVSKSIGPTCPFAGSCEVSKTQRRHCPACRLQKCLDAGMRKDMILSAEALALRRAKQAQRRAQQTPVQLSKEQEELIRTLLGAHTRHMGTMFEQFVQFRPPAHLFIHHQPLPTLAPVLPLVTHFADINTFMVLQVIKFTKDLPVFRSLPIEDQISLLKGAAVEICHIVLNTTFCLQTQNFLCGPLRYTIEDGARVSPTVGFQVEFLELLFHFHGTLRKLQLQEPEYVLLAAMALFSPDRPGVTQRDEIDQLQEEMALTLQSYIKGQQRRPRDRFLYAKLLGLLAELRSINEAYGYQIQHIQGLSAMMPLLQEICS
Summary of the method: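 HepG2 cells stably co-transfected with hCAR and a CYP2B6-2.2kb luciferase reporter were seeded 4 h before compound addition at 15 concentrations. Cells were stimulated with 50 nM CITCO (final) for 24 h at 37 C; luciferase luminescence was then read.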
% is scaled to controls: 0 for no effect and ±100 for the full control effect.

O=S(=O)(O)c1ccc2ccccc2c1
inactive: Potency [1] | Potency [2] | Potency [3] | Potency [4] | Potency [5] | outcome [6] | Potency [7] | outcome [8] | Potency [9] | outcome [10] | outcome [11] | Potency [12] | Potency [13] | outcome [14] | Potency [15] | Potency [16]

CC(C)CC(=O)CC(C)C
inactive: Potency [1] | Potency [2] | Potency [4] | Potency [5] | outcome [6] | Potency [7] | activity change, positive = activation ([17]; at 92.4 µM (top of the series)) 0.354% and 0.455% | outcome [8] | Potency [9] | outcome [10] | outcome [11] | Potency [12] | Potency [13] | max response [18] 3.78% and -11.6% | Potency [15] | Potency [16]

FC(F)(F)c1ccc(Cl)c(Cl)c1
inactive: Potency [1] | Potency [2] | Potency [3] | Potency [4] | Potency [5] | outcome [6] | Potency [7] | outcome [8] | Potency [9] | outcome [10] | outcome [11] | Potency [12] | Potency [13] | outcome [14] | Potency [15] | Potency [16]

COc1cc(Cc2cnc(N)nc2N)cc(OC)c1OC
inactive: Potency [1] | Potency [2] | Potency [3] | Potency [4] | Potency [7] | outcome [8] | Potency [9] | outcome [10] | outcome [11] | Potency [12] | Potency [13] | outcome [14] | Potency [15] | Potency [16]

CCCCCCCCCCCCCCCO
inactive: Potency [1] | Potency [2] | Potency [3] | Potency [4] | Potency [5] | outcome [6] | Potency [7] | activity change, positive = activation ([17]; at 92.4 µM (top of the series)) -0.174% | outcome [8] | Potency [9] | outcome [10] | outcome [11] | Potency [12] | Potency [13] | max response [18] 0.0156% | Potency [15] | Potency [16]

C=CCOC(=O)c1ccccc1C(=O)OCC=C
inactive: Potency [1] | Potency [2] | Potency [3] | Potency [4] | outcome [6] | Potency [7] | outcome [8] | Potency [9] | outcome [10] | outcome [11] | Potency [12] | Potency [13] | max response [18] 6.21% and 2.3% | Potency [15] | Potency [16]

O=S1(=O)CC=CC1
inactive: Potency [1] | Potency [2] | Potency [3] | Potency [4] | Potency [5] | outcome [6] | Potency [7] | outcome [8] | Potency [9] | outcome [10] | outcome [11] | Potency [12] | Potency [13] | outcome [14] | max response [18] -4.83% and 3.43% | Potency [15] | Potency [16]

Cc1cc(C)c(C)cc1C
inactive: Potency [1] | Potency [2] | Potency [3] | Potency [4] | outcome [6] | Potency [7] | outcome [8] | Potency [9] | outcome [10] | outcome [11] | Potency [12] | Potency [13] | outcome [14] | max response [18] 0.583% and -29% | Potency [15] | Potency [16]

CC(O)COCC(C)O (centres undefined)
inactive: Potency [1] | Potency [2] | Potency [3] | Potency [4] | Potency [5] | outcome [6] | Potency [7] | outcome [8] | Potency [9] | outcome [10] | outcome [11] | Potency [12] | Potency [13] | Potency [15] | Potency [16]

c1ccc2scnc2c1
inactive: Potency [1] | Potency [2] | Potency [3] | Potency [4] | Potency [5] | outcome [6] | Potency [7] | Potency [9] | outcome [10] | outcome [11] | Potency [12] | Potency [13] | max response [18] 13.8% and 1.41% | Potency [15] | Potency [16]

O=P(OC(CCl)CCl)(OC(CCl)CCl)OC(CCl)CCl
inactive: Potency [1] | Potency [2] | outcome [6] | Potency [7] | activity change, positive = activation ([17]; at 92.4 µM (top of the series)) -54.2% and -40.7% | outcome [10] | outcome [11] | Potency [12] | outcome [14] | Potency [15] | Potency [16]
active: Potency [9] 24.4 µM and 49 µM | Potency [18] 21.8 µM and 49 µM

COc1ccc2cc([C@H](C)C(=O)O)ccc2c1
inactive: Potency [1] | Potency [19] | Potency [2] | Potency [3] | Potency [4] | Potency [5] | Potency [7] | Potency [9] | outcome [10] | outcome [11] | Potency [12] | Potency [13] | outcome [14] | Potency [15] | Potency [16]

CCCCC(CC)COC(=O)C(C#N)=C(c1ccccc1)c1ccccc1 (centres undefined)
inactive: Potency [1] | Potency [2] | Potency [3] | Potency [4] | Potency [5] | outcome [6] | Potency [7] | activity change, positive = activation ([17]; at 42.5 µM (top of the series)) -38.1% | activity change, positive = activation ([17]; at 92.4 µM (top of the series)) -32.9% | Potency [9] | outcome [10] | outcome [11] | Potency [12] | Potency [13] | Potency [15] | Potency [16]

Cc1ccc2oc(=O)ccc2c1
inactive: Potency [1] | Potency [19] | Potency [2] | Potency [3] | Potency [4] | Potency [5] | outcome [6] | Potency [7] | Potency [9] | outcome [10] | outcome [11] | Potency [12] | Potency [13] | outcome [14] | Potency [15] | Potency [16]

CN(C)CCC(c1ccc(Cl)cc1)c1ccccn1 (centres undefined)
inactive: Potency [2] | Potency [3] | Potency [4] | Potency [7] | Potency [9] | outcome [10] | outcome [11] | Potency [12] | Potency [13] | max response [18] -8.75% and -11.3% | Potency [15] | Potency [16]

CCCCCCCCCCCCCCO
inactive: Potency [1] | Potency [2] | Potency [3] | Potency [4] | Potency [5] | outcome [6] | Potency [7] | outcome [8] | Potency [9] | outcome [10] | outcome [11] | Potency [12] | Potency [13] | outcome [14] | max response [18] -1.67% and 1.72% | Potency [15] | Potency [16]

C[C@H]1C[C@@H]2[C@H]([C@@H](O)C[C@@]3(C)[C@H]2CC[C@]3(O)C(=O)CO)[C@@]2(C)C=CC(=O)C=C12
inactive: Potency [1] | Potency [2] | Potency [4] | Potency [7] | activity change, positive = activation ([17]; at 42.5 µM (top of the series)) -3.14% | activity change, positive = activation ([17]; at 92.4 µM (top of the series)) -13.3% | outcome [8] | Potency [9] | outcome [10] | outcome [11] | Potency [12] | Potency [13] | outcome [14] | max response [18] -9.2% and -9.81% | Potency [15] | Potency [16]

O=C(O)[C@H](O)[C@@H](O)[C@H](O)[C@H](O)CO
inactive: Potency [1] | Potency [2] | Potency [4] | Potency [5] | outcome [6] | Potency [7] | outcome [8] | Potency [9] | outcome [11] | Potency [13] | outcome [14] | Potency [16]

Reference: PubChem BioAssay (Tox21)
